Results as given in PubChem BioAssay.
Calls of active or inactive are those of the source.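 How the source made its calls, unless noted: active means inhibition of the reporter signal at or above 50%; inactive means inhibition below 50%.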

Experiments:
[1] = inhibitors of TNFa-induced NFkB p65 translocation, primary screen, imaging, HUVEC, MLSMR starter and 10KST1 sets (AID 438;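 active means inhibition above 20% together with a positive visual image hit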;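 further: compound added about 3h40 before a 20 min TNFalpha stimulation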;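 on inhibition: signal is the nuclear over cytoplasmic p65 intensity ratio per well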); details: HUVEC TNFa-induced p65 nuclear translocation; cell count: measured here: nuclei count (cytotoxicity indicator), at 2.08 µM; inhibition: at 2 µM, stronger effect = higher value, 0% TNFa-plus-vehicle, 100% no-TNFa wells
[2] = reduction of polyQ htt aggregates in cells – imaging, exon1htt(103Q)mCFP cells, high-content imaging, primary screen (AID 483;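 active means visual image review flags a hit and inhibition of aggregation exceeds 20%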;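 further: compound exposure lasted 3 days before fixation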;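 on nuclei count: percent of the per-plate median nuclei count of sample wells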); details: exon1htt(103Q)mCFP cell line, aggregate imaging, at 2 µM; inhibition of aggregation: stronger effect = higher value; nuclei count: measured here: cell count, toxicity
[3] = endothelial E-selectin expression blockers – imaging, HUVEC, immunofluorescence, MLSMR starter and 10KST1 sets, primary screen (AID 487;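 active means visually confirmed hit in the image check and inhibition above 20%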;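 on inhibition: signal is fraction of cell area covered by stained E-selectin grains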;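 on nuclei count: 100% = median nuclei count of all wells on the same plate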); details: HUVEC TNFalpha-induced E-selectin immunofluorescence imaging, at 2 µM; inhibition: stronger effect = higher value; nuclei count: measured here: cell number, toxicity
[4] = target: Voltage-gated potassium channel subunit beta-2 (Rattus norvegicus) (UniProt P62483); test: inhibitors of rat Kvbeta2 reductase activity – biochemical, NADPH fluorescence, primary screen (AID 622;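 active means fluorescence slope higher than the sample average by over 3 SD, cut at about -0.22 in these data, passing the limit was not always enough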;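 further: slope of raw intensity against log time taken from 70 to 1610 s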); details: recombinant KvBeta, 4-cyanobenzaldehyde reduction, at 10 µM, stronger effect = higher value
[5] = target: Voltage-gated potassium channel subunit beta-2 (Rattus norvegicus) (UniProt P62483); test: enhancers of rat Kvbeta2 NADPH turnover – biochemical, NADPH fluorescence, primary screen (AID 623;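 active means NADPH fluorescence slope more negative than the mean of all samples by about 3 SD, 99.7% confidence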;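 further: fluorescence intensity change per second fitted from 20 to 320 s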); details: Recombinant KvBeta, NADPH fluorescence decrease slope, 10 min; at 10 µM; stronger effect = lower value
[6] = target: Alpha-2C adrenergic receptor (Homo sapiens) (UniProt P18825); test: compounds altering alpha2C-coupled GIRK flux – cell-based, HEK293 alpha2C/GIRK1/2, thallium flux, primary screen (AID 624;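 active means fluorescence slope after compound addition differing from the mean of all screened samples at 99.7% confidence, in either direction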;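 further: slope of fluorescence ratio to pre-addition baseline per second over 15 to 24 s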); details: thallium flux BTC fluorescence, at 10 µM, actives lie on both sides
[7] = blockers of RIG-like receptor reporter activation – cell-based, Sendai virus stimulus, luciferase, 10K MLSCN set, TLR/RLR signaling modifier project, primary screen (AID 602276;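 active means inhibition at or above 50% at 10 µM; inactive means inhibition below 50%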;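 further: firefly luciferase from ISG56 promoter only with Renilla not read in this screen; 0% = Sendai virus plus DMSO and 100% = medium plus DMSO without virus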); details: HEK293 RL24 IRF3 luciferase reporter, at 10 µM, stronger effect = higher value
[8] = TLR3 IRF3 reporter activation blockers – cell-based, poly I:C stimulus, luciferase, 10K MLSCN set, primary screen (AID 602277); details: HEK293-TLR3 RL24 IRF3 luciferase reporter, at 10 µM, stronger effect = higher value

Chain of Voltage-gated potassium channel subunit beta-2 (Rattus norvegicus) (P62483 whole entry, looked up): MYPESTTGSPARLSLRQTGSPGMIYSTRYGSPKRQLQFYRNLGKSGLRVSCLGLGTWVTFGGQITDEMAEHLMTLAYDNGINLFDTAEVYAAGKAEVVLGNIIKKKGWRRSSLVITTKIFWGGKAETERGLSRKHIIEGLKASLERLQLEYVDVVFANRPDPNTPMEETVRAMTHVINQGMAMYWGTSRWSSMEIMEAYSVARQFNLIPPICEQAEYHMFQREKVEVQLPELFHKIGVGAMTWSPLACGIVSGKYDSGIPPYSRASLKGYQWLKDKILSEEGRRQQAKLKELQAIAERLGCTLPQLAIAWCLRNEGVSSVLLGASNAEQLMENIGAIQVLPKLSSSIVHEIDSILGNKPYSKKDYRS
Chain of Alpha-2C adrenergic receptor (Homo sapiens) (P18825 whole entry, looked up): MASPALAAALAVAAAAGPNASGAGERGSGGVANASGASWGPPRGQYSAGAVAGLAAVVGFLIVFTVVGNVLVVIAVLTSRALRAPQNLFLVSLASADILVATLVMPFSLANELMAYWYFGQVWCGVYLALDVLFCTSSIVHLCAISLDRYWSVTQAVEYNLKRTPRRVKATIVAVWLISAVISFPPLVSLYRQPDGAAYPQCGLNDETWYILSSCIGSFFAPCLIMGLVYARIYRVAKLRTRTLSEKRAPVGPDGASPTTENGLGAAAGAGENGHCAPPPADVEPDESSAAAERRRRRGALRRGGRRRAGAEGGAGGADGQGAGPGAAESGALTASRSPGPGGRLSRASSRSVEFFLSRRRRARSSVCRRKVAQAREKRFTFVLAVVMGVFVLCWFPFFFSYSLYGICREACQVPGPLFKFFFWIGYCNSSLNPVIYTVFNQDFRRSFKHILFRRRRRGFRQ

SMILES	cell count [1]	inhibition [1]	inhibition of aggregation [2]	nuclei count [2]	inhibition [3]	nuclei count [3]	fluorescence slope [4]	NADPH fluorescence slope [5]	slope [6]	inhibition [7]	inhibition [8]
Cc1csc(NC(=O)c2cc3c(s2)-c2ccccc2OC3)n1	417	8.8% (inactive)	27.8% (inactive)	121%	-27.8% (inactive)	103%	-0.247 (inactive)	-1.9e-06 (inactive)	0.00681 (inactive)	-42% (inactive)	-118% (inactive)
O=C(CSc1nnc(-c2ccccc2)o1)N1CCN(c2ccccc2)CC1	220	12.5% (inactive)	-9.2% (inactive)	88.7%	-98.1% (inactive)	105%	-0.406 (inactive)	-3.6e-05 (inactive)	0.0062 (inactive)	5.38% (inactive)	2.42% (inactive)
C(=C\c1ccccc1)/CN1CCN(Cc2ccc3c(c2)OCCO3)CC1	435	0.5% (inactive)	2% (inactive)	104%	-26.4% (inactive)	120%	-0.442 (inactive)	2e-05 (inactive)	0.00636 (inactive)	14% (inactive)	19.9% (inactive)
C=CCSc1nc2sc(C)c(C)c2c(=O)[nH]1	589	1.4% (inactive)	10.2% (inactive)	111%	3.2% (inactive)	107%	-0.563 (inactive)	-9.3e-06 (inactive)	0.00785 (inactive)	-11.3% (inactive)	-3.55% (inactive)
CCOC(=O)c1cc2c(=O)n3ccccc3nc2n(CC2CCCO2)c1=NC(C)=O (configuration not stated)	617	3.1% (inactive)	18.5% (inactive)	86.7%	22.2% (inactive)	100%	-0.441 (inactive)	-1.3e-05 (inactive)	0.00574 (inactive)	9.86% (inactive)	10.8% (inactive)
c1coc(Cn2nnnc2CN2CCN(C3CCCC3)CC2)c1	530	-15.6% (inactive)	-2.8% (inactive)	96.9%	-1.8% (inactive)	107%	-0.408 (inactive)	2.2e-05 (inactive)	0.00537 (inactive)	-7.52% (inactive)	12.8% (inactive)
CC1=C(C(=O)Nc2ccccc2)C(c2ccccn2)n2nc(CCCO)nc2N1 (configuration not stated)	662	6.2% (inactive)	13.8% (inactive)	93.5%	-8.5% (inactive)	116%	-0.532 (inactive)	-2.2e-05 (inactive)	0.00679 (inactive)	9.62% (inactive)	29.7% (inactive)
